Experimental data as given in PubChem BioAssay (NCATS).
Results filed as inconclusive are left out. Calls of active or inactive are those of the source. Unless noted, calls follow the shape of the dose curve; as a rule, active = well fitted curve in the direction sought with a large enough effect; inconclusive = small, poorly fitted or top-dose-only effect, or another doubt; inactive = no such curve, though single readings can be large; an effect the other way counts as inactive or inconclusive.

What was measured:
[1] = target: Cytochrome P450 1A2 (Homo sapiens) (UniProt P05177); experiment: p450-cyp1a2 (AID 410; calls by dose curve; also: potency is read from the fitted curve at half-maximal effect;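 as to activity change, negative = inhibition: -100% = full effect of reference inhibitor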)
Procedure, shortened: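 Luminescent demethylation readout: Luciferin-ME (100uM, equal to Km) turned over by 20nM CYP1A2 for 60 min at room temperature after NADPH regeneration addition, following 10 min compound preincubation. Normalization used 57 uM furafylline as full inhibition.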

[2] = target: Glucocorticoid receptor (Homo sapiens) (UniProt P04150); experiment: GR-GFP Redistribution (AID 450;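 active = compounds whose dose series gives a full or clear partial fitted curve of increased nuclear translocation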; also: potency is read from the fitted curve at half-maximal effect); conditions: U2OS GR-GFP nuclear translocation, laser cytometry, 2 h
[3] = target: Glucocorticoid receptor (Homo sapiens) (UniProt P04150); experiment: GR-EFC Redistribution (AID 451; calls by dose curve; also: potency is read from the fitted curve at half-maximal effect); conditions: CHO-K1 GR-EFC translocation, beta-gal luminescence, 2 h
Procedure, shortened: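 CHO-K1 cells expressing nuclear EA and GR-ED fragments of b-gal; compounds titrated up to 46 uM final, 2 h at 37 C. GR nuclear translocation read as complemented b-gal luminescence after 1 h RT detection.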

[4] = target: Mitogen-activated protein kinase 10 (Mus musculus) (UniProt Q61831); experiment: JNK3 AlphaScreen Assay (AID 530; active = well fitted curve in either direction with a large enough effect, not every such curve was filed as active;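 also: kinase came from lysate of stimulated human HepG2 cells; signal reports phosphorylation of biotinylated GST-cJun 1-79 at Ser73 with 10 µM ATP; % is scaled to controls: 0 for no effect and ±100 for the full control effect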)
Procedure, shortened: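 Activity was read by AlphaScreen after JNK3-containing HepG2 lysate (cytokine pre-activated) phosphorylated biotinylated GST-cJun with 10 uM ATP at room temperature. Phospho-Ser73 cJun antibody with Protein-A acceptor beads provided detection.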

[5] = qHTS Assay for Lipid Storage Modulators (AID 1519; calls by dose curve; as to activity change, negative = inhibition: % is scaled to controls: 0 for no effect and ±100 for the full control effect); conditions: Drosophila S3 cells, BODIPY lipid droplet/cell ratio, laser cytometry, cells loaded with oleic acid; for activity change, negative = inhibition: at 57.5 µM (top of the series)
Procedure, shortened: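 Cells seeded at 5,000 per well were treated with compounds over a concentration series and loaded with oleic acid (400 uM, as added). Lipid droplet fluorescence (488 nm excitation, 500-530 nm channel) was read by laser-scanning cytometry and normalized to 20 uM Triacsin C.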

[6] = target: DNA dC->dU-editing enzyme APOBEC-3G (Homo sapiens) (UniProt Q9HC16); experiment: qHTS for inhibitors of Vif-A3G interactions: Validation (AID 588379); also: 0% is about no effect
Procedure, shortened: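 Yellow fluorescence (Ex 488, Em 500-530) of Vif-coexpressing HeLa A3G-eYFP cells, scanned by Acumen cytometer, reports blocked A3G degradation. Cells plated at 700/well overnight at 37 deg C before compound addition, then a further overnight compound incubation at 37 deg C.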

[7] = system: Zika virus NS2B-NS3 protease; experiment: Primary screen GU AMC qHTS for Zika virus inhibitors (AID 1347154);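 also: 0% = no-inhibitor control and -100% = no-enzyme control; nearly all actives have a fitted effect of over 70% in size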
Procedure, shortened: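 Unlinked Zika NS2B hydrophilic domain–NS3 protease complex at 25 nM in 10 mM Tris-HCl pH 8.0, 0.01% Tween 20, with an AMC peptide substrate. Fluorescence change (340/450 nm) over 15 min at room temperature, normalized to controls, fitted to 4-parameter Hill.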

[8] = Primary qHTS for small molecule stabilizers of the endoplasmic reticulum resident proteome: Secreted ER Calcium Modulated Protein (SERCaMP) assay (AID 1508630); also: % is scaled to controls: 0 for no effect and ±100 for the full control effect
Procedure, shortened: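 The SH-SY5Y reporter protocol was run at 3 concentrations up to 38.3 uM (primary) or 11 concentrations (follow-up): 16 h compound, 100 nM thapsigargin for 4 h, then extracellular luciferase luminescence.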

[9] = target: 3',5'-cyclic-AMP phosphodiesterase 4B (Homo sapiens) (UniProt Q07343); experiment: qHTS Assay for Inhibitors of PDE-IV (AID 607; active = well fitted activation curve with a large enough effect in the main read-out, with a control signal flat, not every such curve was filed as active; also: % of control where 0% means no effect)
Procedure, shortened: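 The readout is membrane depolarisation from a cAMP-sensing CNG channel, detected with a potential dye at ex 535/em 590. Cells were HEK293-derived (endogenous PDE-IV) at 1000 cells/well, titrated up to 22.9 uM final.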

[10] = target: Cytochrome P450 3A4 (Homo sapiens) (UniProt P08684); experiment: qHTS Assay for Inhibitors and Substrates of Cytochrome P450 3A4 (AID 884); also: % is scaled to controls: 0 for no effect and ±100 for the full control effect; nearly all actives have a fitted effect of over 50% in size
Procedure, shortened: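 Luminescent readout of luciferin produced by CYP3A4 (20 nM) dealkylation of Luciferin-PPXE, 25 uM (its KM). NADPH-driven reaction ran 60 min at RT after 10 min compound preincubation; data scaled to 57 uM ketoconazole as 100% inhibition.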

[11] = qHTS Assay for Identification of Small Molecule Antagonists for NFkB Signaling Pathway (AID 895; active = well fitted inhibition curve with a large enough effect in the signal ratio, with a control signal flat, not every such curve was filed as active; the % refers to the signal ratio; also: % is scaled to controls: 0 for no effect and ±100 for the full control effect)
Procedure, shortened: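 ME-180 NFkB-bla cells (beta-lactamase under NFkB response element), plated overnight, treated with compound then 10 pM TNF alpha (about EC50) for 5 hrs at 37 C. LiveBLAzer FRET read at 460/530 nm emission, 405 nm excitation.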

[12] = target: Muscarinic acetylcholine receptor M1 (Rattus norvegicus) (UniProt P08482); experiment: qHTS Assay for Antagonists of Acetylcholine Muscarinic M1 Receptor: Measurement of IP-One Response (AID 944); also: nearly all actives have a fitted effect of over 75% in size
Procedure, shortened: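 IP1 accumulation measured via TR-FRET between d2-IP1 and Eu-cryptate anti-IP1 antibody after carbachol (200 nM, EC80) stimulation for 30 min; rat M1-transfected CHO cells received compound 10 min before agonist.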

[13] = target: Pyruvate kinase (Leishmania mexicana) (UniProt Q27686); experiment: qHTS Validation Assay for Inhibitors of Leishmania Mexicana Pyruvate Kinase (AID 945);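 also: 0% = DMSO only neutral control wells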
Procedure, shortened: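 The enzyme is a highly purified E451W mutant of LmPYK used at 0.2 nM. It converts 0.5 mM PEP and 0.1 mM ADP over 1 h at room temperature; product ATP is quantified by luciferase luminescence relative to DMSO controls.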

[14] = target: Pyruvate kinase PKM (Homo sapiens) (UniProt P14618); experiment: qHTS Assay for Activators of Human Muscle Pyruvate Kinase (AID 954; active = well fitted curve in the direction sought with a large enough effect, not every such curve was filed as active;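 also: 0% = uninhibited enzyme and -100% = no enzyme or full thiadiazolimine inhibition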)
Procedure, shortened: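 PKM2, human, >95% pure, 0.1 nM; PEP 0.5 mM (Km), ADP 0.1 mM; 50 mM imidazole pH 7.2, 50 mM KCl, 0.01% Tween 20, 0.05% BSA; 1 h RT; luciferase luminescence readout.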

[15] = target: Alpha-galactosidase A (Homo sapiens) (UniProt P06280); experiment: Counterscreen for Glucocerebrosidase Inhibitors: qHTS Assay for Human alpha-Galactosidase at pH 4.5 (AID 992); also: 0% is about no effect
Procedure, shortened: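 Fluorogenic 4-MU alpha-D-galactoside (80 uM) hydrolysis, 2 nM enzyme, pH 4.5 citrate buffer + 0.005% Tween-20; 20 min RT; NaOH/glycine pH 10 stop; Ex365/Em440. Compounds titrated 0.7 nM–77 uM; Hill-equation AC50.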

[16] = target: alpha-glucosidase (Oryza sativa, rice) (UniProt Q653V4); experiment: Counterscreen for Glucocerebrosidase Inhibitors: qHTS Assay for Rice alpha-Glucosidase at pH 5.0 (AID 997);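 also: 0% = full activity with enzyme and -100% = basal without enzyme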
Procedure, shortened: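 Endpoint fluorogenic assay at pH 5.0: compounds (0.7 nM to 77 uM) titrated against 4 nM rice enzyme and 400 uM 4-MU-alpha-glucoside for 20 min at room temperature; NaOH/glycine stop, read ex 365/em 440 nm, Hill-fitted AC50.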

[17] = target: Ubiquitin carboxyl-terminal hydrolase 1 (Homo sapiens) (UniProt O94782); experiment: Inhibitors of USP1/UAF1: Pilot qHTS (AID 504865);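 also: rhodamine fluorescence freed from ubiquitin-rhodamine substrate followed over time; top concentration of the series differs between compounds; % is scaled to controls: 0 for no effect and ±100 for the full control effect; nearly all actives have a fitted effect of over 35% in size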
Procedure, shortened: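 USP1/UAF1 complex (1nM) preincubated with compound 15 min at room temperature, then Ub-Rho substrate (150nM final) added. Fluorescence read kinetically at 480/540 nm, 6 reads every 60 seconds. Buffer: 50mM HEPES pH 7.8, 0.5mM EDTA, 0.1 mg/ml BSA, 1mM TCEP, 0.01% Tween-20.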

[18] = measured here: cell count channel max response
[19] = measured here: lipid channel max response

Cytochrome P450 1A2 (Homo sapiens), sequence (P05177 whole entry, looked up): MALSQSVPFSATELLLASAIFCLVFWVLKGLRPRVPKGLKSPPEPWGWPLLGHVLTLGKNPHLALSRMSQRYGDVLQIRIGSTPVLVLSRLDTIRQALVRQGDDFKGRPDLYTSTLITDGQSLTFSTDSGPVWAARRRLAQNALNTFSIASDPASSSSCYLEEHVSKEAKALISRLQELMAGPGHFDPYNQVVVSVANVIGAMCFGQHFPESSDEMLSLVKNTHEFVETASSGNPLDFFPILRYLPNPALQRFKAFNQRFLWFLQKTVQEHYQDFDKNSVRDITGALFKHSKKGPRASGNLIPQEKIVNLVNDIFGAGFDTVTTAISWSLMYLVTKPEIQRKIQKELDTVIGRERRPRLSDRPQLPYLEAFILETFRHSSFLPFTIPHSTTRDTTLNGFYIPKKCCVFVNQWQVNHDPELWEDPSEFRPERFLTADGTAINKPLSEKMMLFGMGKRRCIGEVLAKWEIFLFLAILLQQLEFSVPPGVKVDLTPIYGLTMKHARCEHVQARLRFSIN
DNA dC->dU-editing enzyme APOBEC-3G (Homo sapiens), sequence (Q9HC16 whole entry, looked up): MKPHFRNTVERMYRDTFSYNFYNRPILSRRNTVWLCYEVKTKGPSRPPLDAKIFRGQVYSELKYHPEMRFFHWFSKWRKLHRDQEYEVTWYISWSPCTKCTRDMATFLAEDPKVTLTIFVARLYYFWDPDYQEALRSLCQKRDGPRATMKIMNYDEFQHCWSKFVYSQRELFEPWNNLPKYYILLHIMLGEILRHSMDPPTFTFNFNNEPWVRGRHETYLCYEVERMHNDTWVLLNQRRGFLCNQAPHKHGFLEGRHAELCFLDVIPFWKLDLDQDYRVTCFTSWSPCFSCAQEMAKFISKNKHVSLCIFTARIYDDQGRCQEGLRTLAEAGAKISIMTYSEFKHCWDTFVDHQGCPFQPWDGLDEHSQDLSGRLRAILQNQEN
Glucocorticoid receptor (Homo sapiens), sequence (P04150 whole entry, looked up, the tested form may be a part): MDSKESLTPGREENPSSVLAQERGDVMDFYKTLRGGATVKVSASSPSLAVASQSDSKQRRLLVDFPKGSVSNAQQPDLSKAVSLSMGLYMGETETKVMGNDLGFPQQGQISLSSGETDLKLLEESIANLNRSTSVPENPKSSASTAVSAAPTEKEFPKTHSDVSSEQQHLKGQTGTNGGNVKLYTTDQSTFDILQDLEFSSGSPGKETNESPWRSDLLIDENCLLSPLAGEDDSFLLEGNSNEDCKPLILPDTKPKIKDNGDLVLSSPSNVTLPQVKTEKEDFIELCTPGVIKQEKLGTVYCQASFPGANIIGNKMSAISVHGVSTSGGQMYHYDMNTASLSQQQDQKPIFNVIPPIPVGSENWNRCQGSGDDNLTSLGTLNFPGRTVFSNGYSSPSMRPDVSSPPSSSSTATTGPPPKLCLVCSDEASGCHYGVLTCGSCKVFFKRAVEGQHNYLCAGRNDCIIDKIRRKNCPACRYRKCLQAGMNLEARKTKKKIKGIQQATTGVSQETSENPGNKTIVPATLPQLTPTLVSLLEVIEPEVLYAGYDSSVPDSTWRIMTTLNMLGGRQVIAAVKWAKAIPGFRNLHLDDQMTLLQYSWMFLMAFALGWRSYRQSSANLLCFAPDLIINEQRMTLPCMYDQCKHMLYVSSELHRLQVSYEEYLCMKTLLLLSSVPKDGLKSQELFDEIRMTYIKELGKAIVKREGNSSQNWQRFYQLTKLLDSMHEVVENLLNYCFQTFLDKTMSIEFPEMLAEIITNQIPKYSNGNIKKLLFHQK
3',5'-cyclic-AMP phosphodiesterase 4B (Homo sapiens), sequence (Q07343 whole entry, looked up): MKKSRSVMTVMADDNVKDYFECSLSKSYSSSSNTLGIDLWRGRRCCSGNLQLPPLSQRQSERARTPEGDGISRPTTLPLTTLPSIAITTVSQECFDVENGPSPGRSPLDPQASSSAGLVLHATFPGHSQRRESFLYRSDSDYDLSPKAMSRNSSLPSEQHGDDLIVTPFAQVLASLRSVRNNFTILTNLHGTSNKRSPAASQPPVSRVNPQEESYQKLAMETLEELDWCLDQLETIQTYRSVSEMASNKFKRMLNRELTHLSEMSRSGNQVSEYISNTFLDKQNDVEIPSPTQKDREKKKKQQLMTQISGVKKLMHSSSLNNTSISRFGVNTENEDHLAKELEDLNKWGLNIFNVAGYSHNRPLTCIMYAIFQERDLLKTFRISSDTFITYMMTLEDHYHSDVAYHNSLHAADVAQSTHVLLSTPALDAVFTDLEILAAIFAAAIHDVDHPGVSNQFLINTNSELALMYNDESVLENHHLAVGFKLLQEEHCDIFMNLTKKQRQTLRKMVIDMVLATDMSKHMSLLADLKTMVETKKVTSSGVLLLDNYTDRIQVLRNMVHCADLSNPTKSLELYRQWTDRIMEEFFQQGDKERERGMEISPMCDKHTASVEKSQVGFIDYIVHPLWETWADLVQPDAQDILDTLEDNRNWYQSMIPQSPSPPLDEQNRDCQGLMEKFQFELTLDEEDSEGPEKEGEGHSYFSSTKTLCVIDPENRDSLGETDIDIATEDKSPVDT
Ubiquitin carboxyl-terminal hydrolase 1 (Homo sapiens), sequence (O94782 whole entry, looked up): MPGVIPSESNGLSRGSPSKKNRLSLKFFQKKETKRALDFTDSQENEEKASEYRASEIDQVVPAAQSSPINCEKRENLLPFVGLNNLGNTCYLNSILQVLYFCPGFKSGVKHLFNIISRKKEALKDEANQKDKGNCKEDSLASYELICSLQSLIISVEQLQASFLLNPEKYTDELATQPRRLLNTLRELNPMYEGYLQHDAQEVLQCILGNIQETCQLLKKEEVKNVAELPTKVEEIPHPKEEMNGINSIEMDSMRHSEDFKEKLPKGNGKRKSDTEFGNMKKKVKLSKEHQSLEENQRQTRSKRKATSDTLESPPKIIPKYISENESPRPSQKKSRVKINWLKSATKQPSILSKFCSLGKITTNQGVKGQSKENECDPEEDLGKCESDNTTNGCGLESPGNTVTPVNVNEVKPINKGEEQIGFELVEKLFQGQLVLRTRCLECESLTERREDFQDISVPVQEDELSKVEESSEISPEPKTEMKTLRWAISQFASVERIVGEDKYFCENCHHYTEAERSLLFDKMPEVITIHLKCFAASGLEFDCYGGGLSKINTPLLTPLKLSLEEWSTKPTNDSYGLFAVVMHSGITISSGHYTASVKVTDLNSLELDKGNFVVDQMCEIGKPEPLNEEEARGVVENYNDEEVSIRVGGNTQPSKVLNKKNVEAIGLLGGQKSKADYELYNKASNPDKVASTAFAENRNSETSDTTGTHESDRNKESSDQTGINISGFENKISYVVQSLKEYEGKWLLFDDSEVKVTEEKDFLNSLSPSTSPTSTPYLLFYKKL
Alpha-galactosidase A (Homo sapiens), sequence (P06280 whole entry, looked up): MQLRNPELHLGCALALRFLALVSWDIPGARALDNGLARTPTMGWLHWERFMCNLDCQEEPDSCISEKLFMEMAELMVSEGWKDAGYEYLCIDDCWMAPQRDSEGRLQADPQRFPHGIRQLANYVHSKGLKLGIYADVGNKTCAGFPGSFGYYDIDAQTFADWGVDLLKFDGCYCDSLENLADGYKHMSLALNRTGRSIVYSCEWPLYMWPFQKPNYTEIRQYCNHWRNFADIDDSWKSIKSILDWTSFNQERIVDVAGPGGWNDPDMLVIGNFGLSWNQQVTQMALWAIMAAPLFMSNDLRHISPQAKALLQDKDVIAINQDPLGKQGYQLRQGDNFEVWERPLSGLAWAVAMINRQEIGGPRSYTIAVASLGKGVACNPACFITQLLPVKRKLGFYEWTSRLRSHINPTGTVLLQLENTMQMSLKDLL
Muscarinic acetylcholine receptor M1 (Rattus norvegicus), sequence (P08482 whole entry, looked up): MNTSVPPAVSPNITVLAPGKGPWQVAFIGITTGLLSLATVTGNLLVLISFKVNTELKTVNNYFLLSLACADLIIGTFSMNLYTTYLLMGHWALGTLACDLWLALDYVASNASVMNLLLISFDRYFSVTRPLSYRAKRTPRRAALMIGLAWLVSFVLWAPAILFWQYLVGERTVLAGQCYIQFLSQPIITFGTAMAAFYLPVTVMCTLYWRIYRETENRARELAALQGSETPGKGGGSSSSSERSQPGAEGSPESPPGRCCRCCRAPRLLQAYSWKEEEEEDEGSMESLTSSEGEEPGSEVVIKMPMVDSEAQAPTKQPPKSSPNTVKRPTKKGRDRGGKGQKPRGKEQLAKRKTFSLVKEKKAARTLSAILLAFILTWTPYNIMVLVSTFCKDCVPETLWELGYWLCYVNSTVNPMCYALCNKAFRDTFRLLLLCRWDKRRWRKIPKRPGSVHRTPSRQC
Cytochrome P450 3A4 (Homo sapiens), sequence (P08684 whole entry, looked up): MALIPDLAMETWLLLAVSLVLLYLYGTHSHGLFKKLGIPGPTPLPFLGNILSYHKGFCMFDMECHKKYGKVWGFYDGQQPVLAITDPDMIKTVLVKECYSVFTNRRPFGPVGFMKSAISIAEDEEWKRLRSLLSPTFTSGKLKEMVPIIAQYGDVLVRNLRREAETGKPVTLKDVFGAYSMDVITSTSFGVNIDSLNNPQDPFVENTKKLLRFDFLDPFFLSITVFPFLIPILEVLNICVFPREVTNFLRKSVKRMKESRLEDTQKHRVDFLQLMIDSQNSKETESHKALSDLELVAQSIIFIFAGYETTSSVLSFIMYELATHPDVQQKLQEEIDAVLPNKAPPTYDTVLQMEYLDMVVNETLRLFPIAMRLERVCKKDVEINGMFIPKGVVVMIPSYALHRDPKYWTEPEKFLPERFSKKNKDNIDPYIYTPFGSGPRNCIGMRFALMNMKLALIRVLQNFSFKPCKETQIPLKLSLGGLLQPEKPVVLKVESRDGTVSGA

CCCN(CCC)[C@@H]1CCc2c(OC)cccc2[C@@H]1C
12.1%: max response [5, 19]
8.03%: max response [5, 18]
inactive: Potency [2] > 46 µM | Potency [3] > 46 µM | outcome [4] | activity change, negative = inhibition [5] -0.226% | Potency [6] | Potency [7] | Potency [8]
active: Potency [1] 31.6 µM

Cc1o[nH]c(=O)c1C[C@@H](N)C(=O)O
0.175%: max response [5, 19]
-0.22%: max response [5, 18]
inactive: Potency [1] | Potency [2] > 46 µM | outcome [4] | Potency [9] | activity change, negative = inhibition [5] -2.31% | Potency [6] | Potency [7] | Potency [8]

C=C(C)[C@H]1CN[C@H](C(=O)O)[C@@H]1CC(=O)O
inactive: Potency [1] | Potency [2] > 46 µM | Potency [3] > 46 µM | outcome [4] | Potency [9] | Potency [10] | Potency [11] | Potency [12] | outcome [13] | outcome [14] | outcome [15] | outcome [16] | activity change, negative = inhibition [5] 2.85% | Potency [17] | Potency [6] | Potency [7] | Potency [8]
-5.55%: max response [5, 18]
-4.1%: max response [5, 19]
